Shiga inhibitor – A qHTS for Small Molecule Inhibitors of Shiga Toxin | Vero cells, Shiga toxin protein synthesis inhibition reporter | inhibition, % at 38.7 µM | 290,000 compounds, 9.2% hits | AID 2315, 2010; in the data active = inhibition mostly above about 28%, no sharp cut-off; inactive = mostly below about 43%; note: 0% is about no effect
Cycloheximide cs – Cycloheximide Counterscreen for Small Molecule Inhibitors of Shiga Toxin. cell reporter, cycloheximide protein synthesis inhibition counterscreen. max response, %. 300,000 compounds, 12% hits; in the data active = max response mostly above about 13%, no sharp cut-off; inactive = mostly below about 14%; note: read at 38.3 µM for the half of the compounds with a filed dose; 0% is about no effect
Sm TGR inh – qHTS Assay for the Inhibitors of Schistosoma Mansoni Peroxiredoxins; 360,000 compounds, 3% hits; purified TGR, DTNB reduction, TNB absorbance 405 nm; Potency, µM (doses to about 114 µM), without a hit: at the highest dose activity change, negative = inhibition, actives largely listed as inhibitors; note: potency is the fitted concentration of half-maximal effect; % is set by controls: 0 for no effect and ±100 for the full control effect; nearly all actives have a fitted effect of over 60% in size
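Kinetic colorimetric format: TGR-catalysed, NADPH-driven DTNB reduction monitored via TNB absorbance. Enzyme dispensed at 20 nM; compound exposure 15 min at room temperature before reaction start.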
TbPYK inhibitor – qHTS of Trypanosoma Brucei Inhibitors | TbPYK enzyme, Kinase-Glo Plus ATP luminescence, 45 min | Potency, µM (top dose mostly 76.8 µM), without a hit: at the highest dose activity, negative = inhibition, hits mostly inhibitors | 410,000 compounds, 0.12% hits | pyruvate kinase (Trypanosoma brucei), Q57TT1; note: potency is the fitted concentration of half-maximal effect; % is set by controls: 0 for no effect and ±100 for the full control effect; nearly all actives have a fitted effect of over 50% in size
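TbPYK + substrate in 50 mM TEA pH 7.2, 100 mM KCl, 10 mM MgCl2, 0.05% BSA, 0.01% Tween-20; cpd pinned; ADP 130 uM final; 45 min RT; Kinase-Glo Plus 10 min; luminescence endpoint.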
Giardia FBPA inh – qHTS Assay for Inhibitors of Fructose-1,6-bisphosphate Aldolase from Giardia Lamblia | purified Giardia FBPA | Potency, µM (top dose mostly 59.6 µM), for the others: at the top dose activity, negative = inhibition, most hits filed as inhibitors | 290,000 compounds, 0.71% hits | A8B2U2; note: potency is the fitted concentration of half-maximal effect; % is set by controls: 0 for no effect and ±100 for the full control effect; nearly all actives have a fitted effect of over 55% in size
Target sequence (A8B2U2 whole entry, looked up): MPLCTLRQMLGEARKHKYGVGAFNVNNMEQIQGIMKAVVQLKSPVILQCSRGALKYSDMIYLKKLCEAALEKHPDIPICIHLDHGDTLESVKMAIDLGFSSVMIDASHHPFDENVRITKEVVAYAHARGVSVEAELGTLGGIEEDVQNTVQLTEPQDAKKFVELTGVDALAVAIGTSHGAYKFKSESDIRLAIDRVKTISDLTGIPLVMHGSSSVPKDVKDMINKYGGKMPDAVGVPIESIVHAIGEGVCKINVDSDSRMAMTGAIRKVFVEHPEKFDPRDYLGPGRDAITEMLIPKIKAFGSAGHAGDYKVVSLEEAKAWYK
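40 nM FBPA preincubated 10 min at RT with compound (up to 57.5 uM final), then substrate plus GAPDH/TPI/NAD/arsenate coupling and diaphorase/resazurin added. Fluorescence read after 20 min at RT, 525/598 nm.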
LmPK inh – qHTS Assay for Inhibitors of Leishmania Mexicana Pyruvate Kinase (LmPK); purified LmPK, Kinase-Glo ATP luminescence, 1 h; AID 1721, 2009; Q27686; Potency, µM (top dose mostly 57.5 µM), without a hit: top-dose activity change, negative = inhibition, hits mostly inhibitors; 290,000 compounds, 0.37% hits; note: potency is the fitted concentration of half-maximal effect; % is set by controls: 0 for no effect and ±100 for the full control effect
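Purified LmPK (0.1 nM) converted ADP (0.1 mM) to ATP with PEP (0.5 mM) in imidazole buffer pH 7.2 with KCl and MgCl2, 1 h at room temperature. ATP was read by Kinase-Glo luminescence; data normalized to uninhibited and no-enzyme controls.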
* marks the source's active call; other numbers are inactive results; ? = inconclusive; · = not tested or not shown; [ ] = another dose, or the depositor's remark. The full list was thinned out, with hits kept by preference. Unless noted, calls come from the whole dose curve; as a rule, active = well fitted curve in the direction sought with a large enough effect; inconclusive = small, poorly fitted or top-dose-only effect, or another doubt; inactive = no such curve, though single readings can be large; an effect the other way counts as inactive or inconclusive.

SMILES	Shiga inhibitor	Cycloheximide cs	Sm TGR inh	TbPYK inhibitor	Giardia FBPA inh	LmPK inh
O=C1c2ccccc2C(c2nnnn2-c2ccc3c(c2)OCCO3)N1Cc1ccco1 (stereo unspecified)	·	·	·	-15.7%	·	·
CC1CN/C(=C\C(=O)c2ccccc2)C(=O)N1 (stereo unspecified)	79.2	43.5*	-9.7%	-1.5%	·	-12.4%
O=C1OCC/C1=C\c1ccccc1O	1.7	-2.6	-18.7%	-2.7%	4.9%	-1.5%
C[N+]12CCCC[C@@H]1CCC(=C(c1cccs1)c1cccs1)C2 (stereo partly specified)	·	·	·	-9.2%	·	·
O=C(OCc1cc2ccccc2[nH]c1=O)c1ccco1	8.4	-3.1	-23.6%	3.9%	8.7%	-3.0%
O=C(Nc1nnc([C@H]2C[C@H](O)[C@@H](CO)O2)s1)Nc1cccc(Cl)c1Cl	·	·	·	2.2%	·	·
Cc1ccc(-n2nnc3c(=O)n(CC(=O)NCc4ccco4)cnc32)cc1	-9.9	-7.2	-24.6%	-7.4%	-3.1%	-0.2%
CCOC(=O)c1c(S(=O)(=O)N2CCCC(C(=O)NCc3ccc(Cl)cc3)C2)c(C)n(C)c1C (stereo unspecified)	·	·	-6.7%	-1.3%	·	·
O=C(Nc1nc2cc3c(cc2s1)OCO3)C1CC1	81.3*	24.3*	-4.9%	4.9%	3.1%	-1.2%
Cc1nnc(SCC(=O)c2ccc(Br)cc2)s1	40.7	18.7*	·	5.6%	-3.4%	-0.9%
CCN(CC)CCn1c2ccccc2c2nc3ccc([N+](=O)[O-])cc3cc21	91.7*	27.1*	0.0%	-24.8%	-10.5%	2.7%
COc1ccc(C)cc1S(=O)(=O)NCC(c1ccc2c(c1)OCO2)N1CCN(C)CC1 (stereo unspecified)	·	·	-29.1%	-5.4%	·	·
Cc1cccc(C)c1NC(=O)C(c1ccccc1)N1CCN(c2ccc(C(F)(F)F)cn2)CC1 (stereo unspecified)	·	·	·	3.1%	·	·
O=C(c1ccc(Cl)c(S(=O)(=O)N2CCCCCC2)c1)N1CCCCC1	38.9*	16.6*	-7.4%	-5.9%	·	1.1%
O=C(NCCc1ccccc1)c1cnc(Cl)c(Cl)c1	105.3*	30.9*	-5.3%	-5.5%	-0.3%	-8.8%
CCCCCCCCCCCCCCCCSCC(COC)COP(=O)([O-])OCC[N+](C)(C)C (stereo unspecified)	-11.7	14.8	·	-0.5%	4.6%	·
O=C(Nc1nc2ccc([N+](=O)[O-])cc2s1)c1ccco1	44.2	27.4*	-7.4%	·	3.6%	-16.3%
CN(C)c1oc(COc2ccc(F)cc2)nc1C#N	-5.3	6.1	0.0%	4.3%	-4.0%	-0.9%
CCCS(=O)(=O)c1ncc(Cl)c(C(=O)Nc2c(C(=O)Nc3ccccc3)oc3ccccc23)n1	·	·	-5.4%	-8.1%	·	·
CC1CCN(CCCOc2ccc(Cl)cc2Br)CC1	73.5*	25.6*	?	11.9%	?	8.1%
O=C(/C=C/c1ccco1)Nc1ccc(Cl)c(-c2nc3cc(Cl)ccc3o2)c1	·	·	?	3.4%	·	·
O=C(Cc1ccccc1)Nc1nc(-c2ccc(F)c(F)c2)cs1	42.4	14.2	2.7%	3.6%	·	-7.7%
COc1cccc(CNC(=O)CSC2=Nc3ccccc3C3=NC(C)C(=O)N23)c1OC (stereo unspecified)	·	·	12.9%	-6.7%	·	·
O=[N+]([O-])c1ccc2nc(N3CCCC3)sc2c1	68.2*	28.7*	0.0%	-6.6%	-1.4%	2.1%
Cc1cccc(N2C(=O)CSC23C(=O)N(CC(=O)NCc2ccccc2Cl)c2ccccc23)c1 (stereo unspecified)	·	·	-2.4%	-5.0%	·	·
SMILES	Shiga inhibitor	Cycloheximide cs	Sm TGR inh	TbPYK inhibitor	Giardia FBPA inh	LmPK inh
COc1ccc(-c2cc(NC=O)c3ncc(-c4cccc(C(=O)NCCN(C)C)c4)n3c2)c(OC)c1	·	·	·	-1.3%	·	·
CC(=O)N1C=Cc2c(c(C)c3c([nH]c4ccccc43)c2C)C1	24.8	16.7*	-6.4%	·	-22.4%	1.8%
CCOc1ccc(C(=O)NC(=S)Nc2ccc(NC(=O)c3ccco3)cc2)cc1[N+](=O)[O-]	5.3	15.4*	-11.2%	-6.6%	-5.1%	-2.8%
COc1cc(/C=N/NS(=O)(=O)c2ccc(C)c([N+](=O)[O-])c2)cc([N+](=O)[O-])c1O	·	-1.3	?	-13.9%	-19.7%	2.0%
COC(=O)c1ccc(C(C(=O)NC2CCCCC2)N(Cc2ccc(F)cc2)C(=O)Cc2cccs2)cc1 (stereo unspecified)	-5.8	-0.6	-8.9%	-11.4%	-1.0%	4.8%
Cc1ccc2oc(-c3cccc(NC(=O)/C=C/c4cccc([N+](=O)[O-])c4)c3C)nc2c1	97.0*	57.3*	0.0%	1.4%	8.0%	-10.4%
O=C(C[n+]1cc(-c2ccc(F)cc2)n2c1CCC2)N1c2ccccc2Sc2ccccc21	53.6*	44.1*	-9.3%	-10.1%	1.1%	-4.1%
O=C(Oc1ccccc1)N1CCC2(CCCN(c3ncccn3)C2)CC1	·	·	·	0.3%	-7.3%	·
O=C(NCc1ccc(F)cc1)C1CCN(S(=O)(=O)c2ccc3c(c2)OCCCO3)CC1	-8.8	-2.2	-6.6%	-5.4%	2.2%	5.2%
Cc1ccc(C(=O)CCC(=O)Nc2ccccc2C)c(C)c1	12.2	29.0*	-2.0%	-5.2%	3.8%	-8.0%
CN(CC(=O)O)Cc1nc2ccccc2[nH]1	48.3	28.0*	-30.1%	7.9%	?	-8.0%
CCCCn1nnnc1C(c1ccccc1)N1CCc2ccccc2C1 (stereo unspecified)	·	·	·	-5.2%	·	·
CC(=O)Nc1ccc(NC(=O)c2cc(-c3ccccc3)nc3ccccc23)cc1	14.9	3.1	-3.9%	-1.4%	-1.6%	0.5%
O=C(CN1CCCCCC1)N/N=C/c1cccs1	-18.7	1.4	1.7%	-10.1%	-16.6%	-10.5%
CCc1cc(C(=O)Nc2ncccc2O)sc1C	55.2*	36.5*	-20.0%	-7.6%	-1.5%	-27.0%
COc1ccc(NC(=S)Nc2ccc(C)c(S(=O)(=O)N3CCCCC3)c2)cc1	30.4	3.7	-0.3%	·	4.3%	0.9%
N#Cc1c(C#N)c(SSc2c(C#N)c(C#N)c(N)n2-c2ccccc2)n(-c2ccccc2)c1N	·	·	·	0.891µM*	·	·
CCOc1ccc(NC(=O)c2sc3nc(C)nc(N4CCOCC4)c3c2C)cc1	2.3	-2.5	-13.0%	0.3%	6.6%	-5.2%
Cc1cc(C(=O)N=Nc2c(O)n(C)c3ccccc23)c(C)o1	-4.6	27.4*	3.6%	-5.3%	4.8%	-29.3%
COc1ccc(C(=O)NC(=S)Nc2cccc3ncccc23)cc1[N+](=O)[O-]	-3.5	-2.3	6.31µM*	-10.8%	·	-2.6%
COC(=O)c1ccc(COc2ccc(NC(C)=O)cc2)o1	15.8	-1.2	-4.1%	-1.9%	5.1%	-13.3%
COCC(=O)N(C)c1nnc(-c2cnc(C)cn2)s1	60.9	23.6*	3.3%	0.9%	2.6%	0.9%
CS(=O)(=O)N(CC(=O)Nc1ccc(CC#N)cc1)c1ccc(C23CC4CC(CC(C4)C2)C3)cc1	77.1*	22.0*	-2.9%	-6.9%	-10.4%	0.5%

Screening data (PubChem)
